Molecular target: AHCY
Experiment: pooled miR-30 sensor sort-seq; sequence = guide strand
Settings: shRNA
Further: reference of the scale not given here.

Sequence | sensor-assay potency score (higher = more potent)
TTAACAGTCTATTCTAACCCCT | -0.371
TTGTAGAGGTTGTGGACCCCAG | -0.72
TTAGCTTGGTCAACTTCACATT | -0.84
TTGGTGTGGATGAGGTTGGTGA | -1.01
AAACTTGCTCTTGGTGACGGAG | -1.03
TTGATGGGGTCAATCTCGGTGA | -1.04
ATGATGTCAATACAGCCTGTGG | -1.59
TTACTCATCACGAAGCTGGGGT | 0.777
TAACAGTCTATTCTAACCCCTG | -0.522
ATCTCGGTGATGATGACGCGGG | -1.23
TCGATCTGCGCCATCACCTGGT | -0.451
TTGATGTTCACCTTCTCCACGG | 0.235
TAGAGGTTGTCAAACTTGCTCT | -0.554
TTGTCAAACTTGCTCTTGGTGA | -0.625
TATAAGTCCACAGACCAGGTGA | 0.25
TCATCTTGTAGAGGTTGTGGAC | -0.726
TCTTTTAACATTATAGGCCAAA | -1.21
TAGCTTGGTCAACTTCACATTC | -1.21
TTGCTTCTCAGTTAGCTTGGTC | -0.044
ACACACAATGGCATCATCCTTC | -0.521
TTCATCTGCTCAAAGTGCCGGC | -0.375

Molecular target: AHDC1
Experiment: as above
Settings: shRNA

Sequence | sensor-assay potency score (higher = more potent)
AACTCTGGGACTGAGACCGGGC | -0.558
TTGAACTGGGTGCTGTCGGAGG | -0.689
TTGTATGTGGTCTTGTTCCGCC | -0.176
TCTGGTTCCAGTTGTAGCCGGG | 0.572
ATGCTTGCCATCAAGCTCGGGA | -0.78
TTGCTGTTAGCGCAGTCCTGGC | -1.57
TTCTTCATCTTCAGCAGCGGGG | -0.945
TTTGTATGTGGTCTTGTTCCGC | 0.223
TTTGCGGGTAGAGACCACTGGG | -0.394
TTGGGTACCATGTAGCCACCGG | -0.207
TTGCGGGTAGAGACCACTGGGG | -0.627
TAGCTTGCTGCTCGTCCTGGTG | -0.838

Molecular target: AIG1
Experiment: as above
Settings: shRNA

Sequence | sensor-assay potency score (higher = more potent)
TAGTTACACAGGATAGAGCAGT | -0.722
ATAAAGGGCAGAACCGTCGTGT | 0.238
AATTCTTTAACACACAGTGAGG | -1.45
TTATCAGTAATGACTTTGGGAA | -0.914
TAAATGATCCAGAACACTGCTA | 0.31
TTTGGAAACAACTGTATTCTAT | -0.0597
TTCTTTAACACACAGTGAGGGT | -0.962

Source: the OligoGym collection
